An excerpt weighted towards active compounds, which were near 19% of everything screened.
Pf growth 48h = inhibits P. falciparum growth in the first generation, 48 h; P. falciparum luciferase growth in erythrocytes, 48 h; Potency, µM (titrated, usually from 28.7 µM), inactives show top-dose activity change, negative = inhibition, usual class: inhibitors; 310,000 tested, 5.9% active; further: potency means the concentration at half of the fitted maximal effect; on the % scale 0 is the no-effect control and ±100 the full control effect
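Compounds are pin-transferred into medium, infected erythrocytes (2% hematocrit, 0.1% parasitemia final) are added, and plates sit one parasite generation at 37 C in 5% CO2. Detection reagent is then added and luminescence measured.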
Lassa entry inh = inhibitors of Lassa virus binding or cell entry | AID 540256 | Lassa virus pseudotype entry inhibition, cell reporter | Potency, µM (titrated, usually from 37.9 µM), for inactives: at the highest dose activity change, negative = inhibition, most hits filed as inhibitors | 300,000 tested, 1.2% active; calls by dose curve; tested in HEK293 cells; further: potency means the concentration at half of the fitted maximal effect; on the % scale 0 is the no-effect control and ±100 the full control effect; nearly all actives have a fitted effect of over 50% in size
Shiga inhibitor = blocks Shiga toxin action in Vero cells. Vero cells, Shiga toxin protein synthesis inhibition reporter. inhibition, % at 38.7 µM. 290,000 tested, 9.2% active. AID 2315; in the data active means inhibition mostly above about 28%, no sharp cut-off; inactive means mostly below about 43%; further: 0% is about no effect
Marburg entry inh = Marburg virus entry inhibition. 300,000 tested, 1.8% active. Potency, µM (top dose mostly 37.8 µM), without a hit: top-dose activity change, negative = inhibition, usual class: inhibitors. Marburg virus pseudotyped entry inhibition, cell reporter. AID 540276; calls by dose curve; tested in HEK293 cells; further: potency means the concentration at half of the fitted maximal effect; on the % scale 0 is the no-effect control and ±100 the full control effect
Cycloheximide cs = counter-screen hit for Shiga toxin inhibitors, cycloheximide. cell reporter, cycloheximide protein synthesis inhibition counterscreen. AID 2314. 300,000 tested, 12% active. max response, %; in the data active means max response mostly above about 13%, no sharp cut-off; inactive means mostly below about 14%; further: read at 38.3 µM for the half of the compounds with a filed dose; 0% is about no effect
Pf growth 96h = P. falciparum growth inhibition at 96 hours; P. falciparum luciferase reporter growth, 96 h; Potency, µM (doses to about 28.7 µM), without a hit: at the top dose activity change, negative = inhibition, most hits filed as inhibitors; 320,000 tested, 6.9% active; further: potency means the concentration at half of the fitted maximal effect; on the % scale 0 is the no-effect control and ±100 the full control effect
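Two parasite generations (96 h, 37 C, 5% CO2) of compound exposure in infected erythrocytes (0.05% parasitemia, 2% hematocrit). Luciferase-reporter P. falciparum; decreased luminescence indicates inhibited growth, aimed at apicoplast-acting delayed death.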
The depositor's hits bear a star; ? = inconclusive; / = no result given; [ ] = dose if it differs, or a comment. Unless noted, the call rests on the fitted dose curve; in most records, active means well fitted inhibition curve with a large enough effect; inconclusive means small, poorly fitted or top-dose-only effect, or another doubt; inactive means no such curve, though single readings can be large or run the other way.

SMILES	Pf growth 48h	Lassa entry inh	Shiga inhibitor	Marburg entry inh	Cycloheximide cs	Pf growth 96h
O=C(C1CC(=O)N(c2ccc(F)cc2)C1)N1CCC(c2nc3ccccc3[nH]2)CC1 (centres undefined)	?	21%	/	20%	/	8.3µM*
CC(C(=O)Nc1ccc(C(=O)O)cc1)N1C(=O)c2ccccc2C1=O (centres undefined)	-1%	-7%	-4	-6%	-1	9%
O=C(CSc1ccccn1)N1CCCC(Nc2ccc(F)c(F)c2)C1 (centres undefined)	-20%	?	-4	21%	7	1%
CCN(CC)CCN(Cc1cc2cc3c(cc2[nH]c1=O)OCCO3)C(=O)NC1CCCCC1	-9%	3%	-5	-20%	9	-3%
COc1cccc(CNC(=O)Cn2ncn3cccc3c2=O)c1OC	6%	/	26*	/	11*	6%
CCOc1ccc(C(F)(F)F)cc1NC(=O)COc1ccc(C(F)(F)F)cc1[N+](=O)[O-]	-5%	2%	3	2%	-1	?
Cc1cc(N)c2cc(NC(=O)/C=C/c3ccccc3Cl)ccc2n1	0.47µM*	/	13	/	1	0.59µM*
COc1ccc(-c2nc(C#N)c(NCCCn3ccnc3)o2)cc1OC	?	21%	-7	?	1	/
CC(=O)Nc1ccc(S(=O)(=O)Nc2cccc(-c3ccc(N4CCC(C)CC4)nn3)c2)cc1	/	11µM*	/	/	/	/
CN(C)C(=O)Oc1ccc(OC(=O)c2ccccc2)cc1	10%	6%	20*	16%	39*	10%
COc1ccc(C(=O)NCCc2cn3ccccc3n2)cc1	23%	/	43*	/	18	-17%
O=C(c1cc(S(=O)(=O)N2CCOCC2)ccc1F)N1CCCc2ccccc21	?	8%	27	2%	22*	-16%
CCOC(=O)C1CCCN(C(=O)c2cn(C)c(=O)c3cc(OC)c(OC)cc23)C1 (centres undefined)	-7%	-6%	-3	?	-4	6.6µM*
COC(=O)c1ccc(CNC(=O)c2c3c(nc4ccccc24)CCN(Cc2ccccc2)C3)cc1	?	8%	-5	-21%	-2	?
COCCn1c(SCC(=O)Nc2cccc(F)c2)nc2c(c1=O)SCC2	?	/	-3	/	-1	?
Cc1ccc(C(=O)N[C@H](C(=O)Nc2ccc(F)cc2)C(C)C)cc1	/	/	27	/	1	?
COc1ccc(C2=CSC3=NCCN23)cc1	32%	0%[46.1 µM]	-2	?	-1	20%
Cc1c(C)n(-c2ccccc2)c2ncnc(NCCCN(C)C)c12	16%	/	-3	/	-4	-11%
Cc1ccc(C(=O)Nc2ccc(S(=O)(=O)NC3=NCCCCC3)cc2)cc1S(=O)(=O)N1CCOCC1	2.3µM*	/	/	/	/	13µM*
Cc1ccn(CCC(=O)N2CCCC(CCC(=O)NCc3ccc(F)c(F)c3)C2)n1 (centres undefined)	-11%	-15%[46.1 µM]	7	2%[46.1 µM]	-2	12µM*
O=C(NCC1CCCO1)c1cc2ccccc2o1 (centres undefined)	43%	26%[46.1 µM]	24	?	24*	19%
COc1cc(OC)c(OC)cc1CN1CCN(Cc2ccc(SC)cc2)CC1	0%	?	10	7.3µM*	6	24%
COC(=O)C1CC1[C@H](NC(=O)c1cccnc1)c1ccccc1 (some centres undefined)	/	/	-5	/	1	/
CCOC(=O)CCCSc1nnc(CCCCCN2C(=O)c3cccc4cccc(c34)C2=O)o1	?	-1%	1	21%	5	1.9µM*
COC(=O)C1C2C=CC3(CN(C4CCCC4)C(=O)C13)O2 (centres undefined)	40%	4%	3	16%[46.1 µM]	-4	/
SMILES	Pf growth 48h	Lassa entry inh	Shiga inhibitor	Marburg entry inh	Cycloheximide cs	Pf growth 96h
COc1ccccc1NC(=S)Nc1cccc(F)c1	10%	16%	1	5%	1	?
C/C(CC(=O)Nc1ccccn1)=N\NC(=O)c1ccccc1O	10%	?	68*	?	52*	33%
O=c1nc(N/N=C/C=C/c2ccccc2)cn[nH]1	72%	2.2µM*	67*	-9%[46.1 µM]	37*	?
CCC(C)NC(=S)Nc1ccc(C(=O)OC)cc1 (centres undefined)	34%	-25%	56*	-28%[46.1 µM]	26*	?
Cn1nc(C(=O)N2CCN(C(c3ccccc3)c3ccccc3)CC2)c2ccccc2c1=O	4.7µM*	/	-4	/	-2	12µM*
COc1ccc(CNC(=O)c2noc3c2CCCC3)cc1	47%	?	114*	12%	28*	3%
CC1=C(/C=C/C(C)=C/C=C/C(C)=C/C(=O)Nc2ccc(O)cc2)C(C)(C)CCC1	12µM*	10µM*	/	?	/	?
O=C(Nc1cccc([N+](=O)[O-])c1)c1cc(S(=O)(=O)Nc2ccccn2)ccc1Cl	-9%	1%	-10	-4%	-2	30%
O=C1C2C(c3ccccc3)C=CC(c3ccccc3)C2C(=O)N1c1ccncc1 (centres undefined)	-9%	-17%	-5	-22%	-2	14%
COc1ccc(N(C)S(=O)(=O)c2ccc3c(c2)CCN3C(=O)CCC(=O)O)cc1	/	23%[46.1 µM]	/	29%[46.1 µM]	/	/
CN(Cc1nc(-c2ccccn2)no1)S(=O)(=O)c1ccccc1	28%	8%	61*	-1%	24*	-10%
CCc1ccc(Nc2nnc(SCC(=O)NC(=O)c3cccn3C)s2)cc1	11%	/	18	/	4	16%
COc1cccc(CCc2nnc(CCC(=O)NCCC3CCCCO3)o2)c1 (centres undefined)	6%	/	14	/	18*	-15%
O=C(O)c1sc2cc(Cl)ccc2c1Cl	19%	/	15	/	1	25%
Cc1ccc(S(=O)(=O)Nc2cc(C(=O)NCCN(C)C)ccc2N2CCCCC2)cc1	9.3µM*	?	-4	?	-2	?
Nc1cc(Cl)ccc1C(=O)OCC(=O)NC1CCCCC1	19%	-9%	25	1%[46.1 µM]	13	27%
CCC1OC(=O)CC(O)C(C)[C@@H](O[C@@H]2OC(C)[C@H](O[C@@H]3C[C@@](C)(O)C(O)C(C)O3)C(N(C)C)C2O)[C@H](CC=O)CC(C)C(=O)/C=C/C(C)=C/[C@@H]1COC1OC(C)C(O)C(OC)[C@@H]1OC (some centres undefined)	?	/	/	/	/	0.76µM*
O=S(=O)(c1ccc(F)cc1)N1CCN(c2nc(-c3ccc(F)cc3)cs2)CC1	?	?	-8	?	7	?
CC(Nc1cc(N2CCNCC2)ccc1[N+](=O)[O-])c1ccccc1 (centres undefined)	-25%	-4%	9	?	6	35%
CSc1cccc(NC(=S)N2CCCN(Cc3cccc(Cl)c3)C2)c1	10µM*	?	-6	4.5µM*	-8	40%
CC1C(=O)OC(c2ccc(Cl)cc2)C(C)(C)C1=O (centres undefined)	15%	11%	2	?	1	12%

Screens: PubChem, National Center for Advancing Translational Sciences (NCATS)
